Compound activity deposited in PubChem BioAssay by National Center for Advancing Translational Sciences (NCATS).
HepG2 tox: counter-screen for TGF-b inhibitors: cytotoxicity in HepG2 cells. 410,000 compounds, 0.76% hits. Potency, µM (highest dose often 46.1 µM), inactives show top-dose activity change, negative = cytotoxicity, most hits filed as cytotoxic. HepG2 CAGA-GFP viability, ATP luminescence, 18 h. AID 588856
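CellTiter-Glo luminescence gave cytotoxicity after 18 hours at 37 degrees C. The cells were HepG2 CAGA-GFP in 1% FBS DMEM, stimulated with 500 pg/mL TGF-beta after compound addition. %Activity was normalised to no-cell wells (complete cell-killing) and DMSO (no toxicity), and curves were fitted and classified.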
KB-V1 cytotox: kills drug-selected multidrug resistant KB-V1 cells. 400,000 compounds, 3.4% hits. KB-V1 MDR cells viability, CellTiter-Glo, 72 h. Potency, µM (top dose mostly 46.1 µM), actives largely listed as cytotoxic; further: on the % scale 0 is the no-effect control and ±100 the full control effect; nearly all actives have a fitted effect of over 60% in size
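Compound-treated KB-V1 multidrug-resistant cells, 72 h, 37 degrees C; viability by CellTiter-Glo. Fitted qHTS curves give the values.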
TGFb inhibitor: blocks TGF-b signaling; AID 588855; HepG2 CAGA-GFP TGF-b/SMAD3 reporter, GFP fluorescence, 18 h; TGF-beta stimulated, 500 pg/mL final; 410,000 compounds, 1.2% hits; Potency, µM (titrated, usually from 46.1 µM), for the others: at the highest dose activity, negative = inhibition, hits mostly inhibitors; further: on the % scale 0 is the no-effect control and ±100 the full control effect; nearly all actives have a fitted effect of over 65% in size
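Inhibition of TGF-beta-driven CAGA-GFP reporter expression in HEPG2 cells is measured by cellular GFP fluorescence after 18 h stimulation with 500 pg/mL recombinant TGF-beta in 1% FBS medium at 37 degrees C.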
HT1080NT lethal: kills 2HG-producing HT-1080-NT fibrosarcoma cells; Potency, µM (top dose mostly 46.1 µM), without a hit: top-dose activity, negative = less viability, most hits filed as cytotoxic; AID 686970; HT-1080-NT fibrosarcoma viability, CellTiter-Glo ATP luminescence, 48 h; 360,000 compounds, 1.6% hits;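 further: NT is the 2HG producing partner of a matched IDH1 knockdown line; 0% = DMSO-treated cells and -100% = media-only wells without cells; nearly all actives have a fitted effect of over 55% in size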
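A 48-hour cytotoxicity screen used HT-1080-NT cells plated 2 hours before compound delivery. ATP-based CellTiter-Glo luminescence measured viability, normalized to DMSO and no-cell controls.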
KB-3-1 cytotox: KB-3-1 parental cell cytotoxicity; KB-3-1 viability, CellTiter-Glo ATP luminescence, 72 h; Potency, µM (top dose mostly 46.1 µM), most hits filed as cytotoxic; AID 1347075; 400,000 compounds, 1.4% hits; further: on the % scale 0 is the no-effect control and ±100 the full control effect; nearly all actives have a fitted effect of over 60% in size
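KB-3-1 cells, DMEM (no phenol red) + 10% FBS; compound by pin transfer, 72 h, 37 °C. Readout: CellTiter-Glo luminescence after 10 min. Data normalized, curve-fitted.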
HT1080 IDH1KD tx: HT-1080 IDH1 knockdown cell toxicity (counter line); AID 686971; Potency, µM (series often up to 46.1 µM), for inactives: top-dose activity, negative = toxicity, usual class: cytotoxic; HT-1080 IDH1 knockdown viability, ATP luminescence, 48 h; 360,000 compounds, 2% hits;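 further: 0% = DMSO wells and -100% = cell-free medium wells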
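% activity derives from luminescence (CellTiter-Glo), normalised to DMSO and no-cell wells. HT-1080-IDH1KD cells, 750/well, had 48 h compound exposure at 37 °C.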
The depositor's hits bear a star; i = inactive; ? = inconclusive; nt = no result shown; ! = not active in a repeat. Only some compounds are listed: those with a hit (about 6.6% of all), similar ones and a draw of the others. The call rests on the fitted dose curve; in most records, active means well fitted curve in the direction sought with a large enough effect; inconclusive means small, poorly fitted or top-dose-only effect, or another doubt; inactive means no such curve, though single readings can be large; an effect the other way counts as inactive or inconclusive. Potency means the concentration at half of the fitted maximal effect.

SMILES	HepG2 tox	KB-V1 cytotox	TGFb inhibitor	HT1080NT lethal	KB-3-1 cytotox	HT1080 IDH1KD tx
Cc1cc(NC(=O)COC(=O)c2c(C)nn(Cc3ccccc3)c2C)no1	1.3%	?	?	-2.0%	?	-1.6%
CCc1nc(CNC(=O)c2cc(OC)c(OC)c(OC)c2)no1	8.4%	i	?	13.0%	i	26.1%
[O-]c1ccccc1-[n+]1c(-c2ccccc2)cc(-c2ccccc2)cc1-c1ccccc1	-19.4%	i	?	nt	11.6µM*	?
CC(=O)O[C@H]1C(=O)[C@@]2(C)C([C@H](OC(=O)c3ccccc3)[C@]3(O)C[C@H](OC(=O)[C@H](O)[C@@H](NC(=O)Cc4ccccc4)c4ccccc4)C(C)=C1C3(C)C)[C@]1(OC(C)=O)CO[C@@H]1C[C@@H]2O (stereo partly specified)	-19.5%	?	?	0.517µM*	0.0073µM*	?
N#CC1=C(N)Oc2c(c(=O)sc3ccccc23)C1c1ccncc1 (stereo unspecified)	-29.5%	i	-7.1%	?	?	20.6µM*
COc1ccc(-c2c(C)c3cc(OC(=O)N4CCOCC4)ccc3oc2=O)cc1	-25.6%	nt	-4.3%	nt	nt	nt
CN(C)CCN=Cc1c(O)n(CCC2=CCCCC2)c(=O)[nH]c1=O	-3.1%	i	-11.5%	15.6%	i	-6.4%
CC(C)c1ccc2nc3sc(C(=O)N4CCc5ccccc5C4)c(N)c3cc2c1	-16.5%	i	44.6%	?	i	?
C[C@H]1CNC(=O)c2c(C(=O)Nc3ccc(CNC(=O)OC(C)(C)C)cc3)ncn21	-8.7%	?	-32.6%	-19.5%	i	-8.9%
COC(=O)C1=C(c2cc3ccccc3s2)C[C@@H]2CC[C@H]1N2C(=O)N1CCCCC1	-7.2%	?	?	?	25.9µM*	8.2µM*
O=C(Nc1ccc2c(c1)OCCO2)c1cccn(Cc2cccc(F)c2)c1=O	-27.5%	i	?	nt	i	nt
Cc1ccc(NC(=O)N(Cc2ccc3c(c2)OCO3)C2CCN(Cc3ccccc3)CC2)cc1Cl	-39.2%	i	-30.6%	nt	?	nt
Cc1ccc(-c2cc(-c3ccc(C)cc3)[n+](-c3ccc(C(=O)O)cc3)c(-c3ccc(C)cc3)c2)cc1	-13.1%	i	8.8%	?	i	-8.9%
CCOC(=O)[C@]12Cc3ccc(C)cc3[C@H]1N(C1CCCCC1)C(=O)c1ccccc12	nt	2.31µM*	nt	8.2µM*	1.16µM*	5.8µM*
COC(=O)C1=C(c2cc3ccccc3o2)C[C@@H]2CC[C@H]1N2C(=O)N1CCOCC1	-0.2%	23.1µM*	?	23.1µM*	5.8µM*	?
CC(CNC(=O)c1ccc(CSc2nc3ccncc3n2Cc2ccc(F)cc2)cc1)c1ccccc1 (stereo unspecified)	-23.2%	i	?	nt	?	nt
COc1ccc(Nc2c(-c3cc(Br)ccc3O)nc3ncccn23)cc1OC	4.7%	i	32.2%	nt	i	nt
Nc1ccccc1-[n+]1c(-c2ccccc2)cc(-c2ccccc2)cc1-c1ccccc1	-17.7%	?	?	?	?	?
CCCC1=Nc2cc(C(=O)NCCCN(CC)CC)ccc2Sc2ccccc21	-79.9%	i	?	nt	?	nt
COC(=O)C1=C(C)NC(C)=C(C(=O)OC)C1c1ccccc1[N+](=O)[O-]	-6.6%	8.2µM*!	nt	?	i	3.66µM*
CCCNC(=O)c1c(N)n(Cc2ccco2)c2nc3ccccc3nc12	-27.6%	i	-11.7%	11.2µM*	i	?
Cc1ccccc1-[n+]1c(-c2ccccc2)cc(-c2ccccc2)cc1-c1ccccc1	-31.9%	i	?	7.31µM*	6.51µM*	7.31µM*
CNC(C)Cc1ccccc1 (stereo unspecified)	1.1%	i	6.3%	0.7%	i	10.0%
Cc1ccc(C[n+]2c(-c3ccc(C)cc3)cc(-c3ccc(C)cc3)cc2-c2ccc(C)cc2)cc1	-109.5%	?	?	3.26µM*	5.8µM*	2.59µM*
CCC(=NCc1cccnc1)c1c(O)n(C2CCCCC2)c(=O)[nH]c1=O	-13.9%	i	-2.8%	-0.9%	i	-15.4%
SMILES	HepG2 tox	KB-V1 cytotox	TGFb inhibitor	HT1080NT lethal	KB-3-1 cytotox	HT1080 IDH1KD tx
CC(C)CNC(=O)c1c(N)n(Cc2ccco2)c2nc3ccccc3nc12	-87.3%	16.4µM*	22.4µM*	?	?	?
C=CCNC(=O)c1ccccc1NC(=O)c1ccc(Cl)c(S(=O)(=O)Nc2cc(C)ccc2C)c1	-4.1%	20.6µM*	?	?	i	?
C[C@@H]1O[C@@H](O[C@H]2C[C@@H](O)[C@]3(CO)[C@@H]4C(CC[C@]3(O)C2)[C@@]2(O)CC[C@H](C3COC(=O)C3)[C@@]2(C)C[C@H]4O)[C@H](O)[C@H](O)[C@H]1O (stereo partly specified)	-55.4%	1.84µM*	?	5.17µM*	1.16µM*	1.3µM*
COc1ccc(C)cc1NC(=O)c1cccn(Cc2ccccc2Cl)c1=O	-8.3%	i	1.6%	nt	i	nt
Nc1ncnc2c1ncn2[C@@H]1O[C@H](COP(=O)(O)CP(=O)(O)O)[C@@H](O)[C@H]1O	-31.8%	14.6µM*	1.8%	?	i	-19.7%
COc1ccc(N2CCN(C(=O)C3CCCN(S(=O)(=O)c4ccc5c(c4)CCCN5C(C)=O)C3)CC2)cc1 (stereo unspecified)	-21.4%	nt	?	nt	nt	nt
CC(C)c1cccc(C(C)C)c1OC(=O)NC(=O)c1c(F)cccc1F	-21.3%	i	-3.9%	?	i	-10.7%
COC(=O)C1=C(c2ccc(-c3ccccc3)c(F)c2)C[C@@H]2CC[C@H]1N2C(=O)N1CCCC1	-27.6%	?	?	-18.9%	18.4µM*	-26.4%
Cn1c(=O)oc2cc(S(=O)(=O)N3CCCC(C(=O)N4CCN(c5ccc(Cl)cc5)CC4)C3)ccc21 (stereo unspecified)	-1.4%	?	?	nt	i	nt
CCCCn1c(=O)c(C(=O)Nc2ncccc2C)c(O)c2ccccc21	-18.4%	?	8.2%	23.1µM*	?	16.4µM*
O=C1NC(=O)N(Cc2ccco2)C(=O)/C1=C/C=C/c1ccco1	-25.4%	?	7.08µM*	23.1µM*	?	20.6µM*
COc1cc([N+](=O)[O-])c2ncccc2c1[N+](=O)[O-]	-68.8%	16.4µM*	0.9%	14.6µM*	?	7.31µM*
O=C(CCCc1ccc(N(CCCl)CCCl)cc1)NCc1ccccc1	-18.3%	i	-9.5%	?	i	23.1µM*
O=C1COc2ccc(-c3csc(=Nc4ccc(OC(F)F)cc4)n3CC3CCCO3)cc2N1 (stereo unspecified)	-51.5%	2.91µM*	-23.2%	?	?	?
